Consider 9 compounds from PubChem BioAssay (Tox21).

Assay [1] can be described thus: Human pregnane X receptor (PXR) small molecule agonists, qHTS cell viability counter screen (AID 1346977). Further: nearly all actives have a fitted effect of over 50% in size. Further: potency means the concentration at half of the fitted maximal effect. The method, boiled down:
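Tox21 qHTS format; PXR-Luc HepG2, 2,000/well, charcoal-stripped FBS 5%. Cpd exposure 24hr. Read: CellTiter-Fluor fluorescence, multiplexed with luciferase.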
(qHTS replaces the single test concentration by a dilution series.)

A short description of assay [2]: Caspase-3/7 induction in HepG2 cells by small molecules, qHTS assay (AID 1346978). Further: nearly all actives have a fitted effect of over 15% in size. Further: potency means the concentration at half of the fitted maximal effect. The method, boiled down: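 Wild-type HepG2 cells, 2,000/well, settled 5 hr at 37 C and 5% CO2, then compound-treated for 17 hr; caspase-3/7 activity read by luminescent Caspase-Glo 3/7 after 30 min at room temperature.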
Assay [3] can be described thus: Caspase-3/7 induction in CHO-K1 cells by small molecules, qHTS cell viability counter screen (AID 1346979). Further: nearly all actives have a fitted effect of over 35% in size. Further: potency means the concentration at half of the fitted maximal effect. The method, boiled down: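 CellTiter-Fluor viability check, qHTS format: wild-type CHO-K1, 16hr compound treatment, 1hr reagent incubation, fluorescence read.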
A short description of assay [4]: Caspase-3/7 induction in CHO-K1 cells by small molecules, qHTS assay (AID 1346980). Further: nearly all actives have a fitted effect of over 15% in size. The method, boiled down: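 Wild-type CHO-K1 cells exposed to compounds for 17hr at 37 C, 5% CO2. Caspase-3/7 activity then measured by Caspase-Glo 3/7 luminescence after 30min at room temperature.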
Assay [5] is described as follows: Caspase-3/7 induction in HepG2 cells by small molecules, qHTS cell viability counter screen (AID 1346981). Further: nearly all actives have a fitted effect of over 30% in size. Further: potency means the concentration at half of the fitted maximal effect. The method, boiled down:
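Counter screen for cytotoxicity: HepG2 exposed 16 hr to compounds, then CellTiter-Fluor viability signal (fluorescence, 1 hr reagent incubation).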

In assay [6] the target is Voltage-gated inwardly rectifying potassium channel KCNH2 (Homo sapiens) (UniProt Q12809). Briefly: Human Ether-a-go-go-Related Gene (hERG) channel small molecule antagonists: fluorescence cell-based qHTS assay (AID 1671200). Further: nearly all actives have a fitted effect of over 50% in size. Further: potency means the concentration at half of the fitted maximal effect. The procedure, abridged: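 Kinetic two-minute fluorescence traces, sampled at 1 s, were collected following thallium stimulus of U2OS cells (1000 per well) that had been cultured overnight at 37 C and loaded with FluxOR II.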
In general terms: The hERG channel carries a current that helps repolarise heart muscle cells.

The target of assay [7] is Acetylcholinesterase (Homo sapiens) (UniProt P22303). As to the kind of experiment: Acetylcholinesterase (AChE) small molecule antagonists: colormetric cell-based qHTS assay (AID 1347395; calls by dose curve; further: nearly all actives have a fitted effect of over 30% in size). The method, boiled down:
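AChE inhibition read colorimetrically via DTNB–thiocholine in SH-SY5Y cells. Compound 30 min, substrate 90 min, both 37 C.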

Assay [8] has the same target. Briefly: Acetylcholinesterase (AChE) small molecule antagonists: enzyme-based qHTS assay (AID 1347397; calls by dose curve; further: nearly all actives have a fitted effect of over 55% in size). To be noted: Potency: AChE enzyme activity inhibition; outcome: AChE enzyme activity inhibition. The method, boiled down:
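Enzyme inhibition was scored from DTNB-detected thiocholine formed by recombinant human AChE acting on acetylthiocholine. The 30 min compound preincubation and 10 min substrate reaction were both run at room temperature, with DMSO as vehicle control.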

Assay [9] has the same target. As to the kind of experiment: Acetylcholinesterase (AChE) small molecule antagonists: fluorescence cell-based qHTS assay (AID 1347398; calls by dose curve; further: nearly all actives have a fitted effect of over 50% in size). The settings on record: Potency: AChE activity; outcome: AChE activity. The procedure, abridged: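 Endogenous acetylcholinesterase of SH-SY5Y neuroblastoma cells is measured in situ. After overnight attachment and 30 min compound exposure, cells receive acetylthiocholine and Thiolite Green; fluorescence is read after 40 min at room temperature.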

For assay [10] the target is unchanged. As to the kind of experiment: Acetylcholinesterase (AChE) small molecule antagonists: enzyme-based qHTS assay with human liver microsomes (AID 1347399; calls by dose curve; further: nearly all actives have a fitted effect of over 60% in size). The settings on record: Potency: qHTS inhibition; outcome: qHTS inhibition. The procedure, abridged: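 Recombinant human AChE (50 mU/mL in the enzyme mix) and human liver microsomes (0.25 mg/mL final) were preincubated with compound and NADPH (0.25 mg/mL final) for 30 min at 37 C. Acetylthiocholine/DTNB was then added; thiocholine was read colorimetrically after 10 min at room temperature.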

For assay [11], the target named is Cytochrome P450 2D6 (Homo sapiens) (UniProt P10635). Briefly: Cytochrome P450 Family 2 Subfamily D Member 6 (CYP2D6) small molecule antagonists: luciferase reporter qHTS assay (AID 1671196). Further: nearly all actives have a fitted effect of over 50% in size. Further: potency means the concentration at half of the fitted maximal effect. The method, boiled down: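 Inhibition of CYP2D6 was gauged by loss of luminescence, since light produced tracks the luciferin generated from a proluciferin substrate. A 10 min room-temperature preincubation preceded 1 h NADPH-supported turnover.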
(In general: A reporter such as luciferase makes a cellular process visible.)

The target in assay [12] is Cytochrome P450 2C19 (Homo sapiens) (UniProt P33261). Briefly: Cytochrome P450 Family 2 Subfamily C Member 19 (CYP2C19) small molecule antagonists: luciferase reporter qHTS assay (AID 1671197). Further: nearly all actives have a fitted effect of over 65% in size. Further: potency means the concentration at half of the fitted maximal effect. The procedure, abridged: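 Luminescent readout of CYP2C19 activity: luciferin product detected 20 min after adding detection reagent. Before that, compound and enzyme-substrate mix preincubated 10 min at room temperature; NADPH-regenerating system started a 1 h, 37C reaction. Ketoconazole as positive control.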

The target in assay [13] is Cytochrome P450 3A4 (Homo sapiens) (UniProt P08684). As to the kind of experiment: Cytochrome P450 Family 3 Subfamily A Member 4 (CYP3A4) small molecule antagonists: luciferase reporter qHTS assay (AID 1671201). Further: nearly all actives have a fitted effect of over 50% in size. Further: potency means the concentration at half of the fitted maximal effect. The procedure, abridged:
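Proluciferin-to-luciferin conversion by CYP3A4, NADPH-regenerated, 1 h RT; luminescence read as RLU. Ketoconazole as control.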

The target in assay [14] is Nuclear receptor subfamily 1 group I member 2 (Homo sapiens) (UniProt O75469). Briefly: Human pregnane X receptor (PXR) small molecule agonists, qHTS assay (AID 1346982). Further: nearly all actives have a fitted effect of over 35% in size. Further: potency means the concentration at half of the fitted maximal effect. The procedure, abridged:
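Luminescence (ONE-Glo, 30 min RT) after 24 hr compound exposure of PXR-Luc HepG2 cells; cells rested 5 hr post-plating in 5% charcoal-stripped FBS medium.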

Assay [15] has as its target Nuclear receptor subfamily 1 group I member 2 (Rattus norvegicus) (UniProt Q9R1A7). As to the kind of experiment: Rat pregnane X receptor (rPXR) activation by small molecules, qHTS assay (AID 1346983). Further: nearly all actives have a fitted effect of over 20% in size. To be noted: rPXR luciferase reporter cells, One-Glo luminescence, 24 h; stronger effect = higher value. The procedure, abridged: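 Cell-based rPXR activation assay: rPXR cells, 2,000 per well, rested 5hr at 37 C, then exposed to compounds in DMSO for 24 hr at 37 C. Luciferase activity read by One-Glo luminescence after 30 min at room temperature.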

For assay [16], the target named is Nuclear receptor subfamily 1 group I member 2 (Homo sapiens) (UniProt O75469). Briefly: CYP3A4 induction through human pregnane X receptor (PXR) by small molecules, qHTS assay (AID 1346984). Further: nearly all actives have a fitted effect of over 40% in size. The procedure, abridged: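 DPX-2 reporter cells; 24h cpd, 37C; Luciferin-IPA 3uM final x3h; One-Glo 30 min RT; lumi read.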
Assay [17] has the same target. Briefly: Human pregnane X receptor (PXR) activation by small molecules, qHTS assay (AID 1346985). Further: nearly all actives have a fitted effect of over 40% in size. The method, boiled down:
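DPX-2 cells (HepG2 co-transfected with a PXR response element and a CYP3A4-promoter luciferase construct) were seeded at 2,000 per well, rested 5 hr at 37C, then exposed to DMSO-dissolved compounds for 24 hr. Activation was read as luciferase luminescence.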

The target of assay [18] is Cytochrome P450 2C9 (Homo sapiens) (UniProt P11712). Briefly: Cytochrome P450 Family 2 Subfamily C Member 9 (CYP2C9) small molecule antagonists: luciferase reporter qHTS assay (AID 1671198). Further: nearly all actives have a fitted effect of over 50% in size. Further: potency means the concentration at half of the fitted maximal effect. The method, boiled down:
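P450-Glo proluciferin substrate with CYP2C9 enzyme; 10 min RT preincubation, then NADPH regeneration 1 h at 37C; luciferin detection reagent 20 min RT, luminescence in relative luminescence units.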

For assay [19], the target named is Cytochrome P450 1A2 (Homo sapiens) (UniProt P05177). Briefly: Cytochrome P450 Family 1 Subfamily A Member 2 (CYP1A2) small molecule antagonists: luciferase reporter qHTS assay (AID 1671199). Further: nearly all actives have a fitted effect of over 50% in size. Further: potency means the concentration at half of the fitted maximal effect. The procedure, abridged: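 Signal from luciferin formed by CYP1A2 from a proluciferin substrate is read as luminescence, expressed in relative luminescence units. Compounds sit with enzyme 10 min, NADPH-driven reaction runs 1 h, all at room temperature.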

“And” between values parts separate entries of the source, which are not always exact repeats. Identical values can stand only once. Values without a mark were called inactive. Results filed as inconclusive are left out. The source made the active and inactive calls. Unless noted, the call rests on the fitted dose curve; in most records, active means well fitted curve in the direction sought with a large enough effect in the repeat runs; inconclusive means weak or mixed curves; inactive means no such curve, though single readings can be large; an effect the other way counts as inactive or inconclusive.
On the % scale 0 is the no-effect control and ±100 the full control effect.

Nuclear receptor subfamily 1 group I member 2 (Homo sapiens), sequence (O75469 whole entry, looked up): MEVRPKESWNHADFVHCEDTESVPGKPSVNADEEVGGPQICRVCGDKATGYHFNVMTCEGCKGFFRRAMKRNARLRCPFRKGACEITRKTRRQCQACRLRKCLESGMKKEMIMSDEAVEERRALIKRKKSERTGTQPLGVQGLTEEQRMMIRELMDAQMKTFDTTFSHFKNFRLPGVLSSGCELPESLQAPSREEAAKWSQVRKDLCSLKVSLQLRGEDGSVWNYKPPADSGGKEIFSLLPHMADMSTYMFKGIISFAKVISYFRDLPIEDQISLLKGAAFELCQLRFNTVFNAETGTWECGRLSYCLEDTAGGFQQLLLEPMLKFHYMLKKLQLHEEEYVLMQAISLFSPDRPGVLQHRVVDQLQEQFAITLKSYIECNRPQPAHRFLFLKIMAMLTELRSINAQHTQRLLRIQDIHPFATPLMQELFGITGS
Cytochrome P450 3A4 (Homo sapiens), sequence (P08684 whole entry, looked up): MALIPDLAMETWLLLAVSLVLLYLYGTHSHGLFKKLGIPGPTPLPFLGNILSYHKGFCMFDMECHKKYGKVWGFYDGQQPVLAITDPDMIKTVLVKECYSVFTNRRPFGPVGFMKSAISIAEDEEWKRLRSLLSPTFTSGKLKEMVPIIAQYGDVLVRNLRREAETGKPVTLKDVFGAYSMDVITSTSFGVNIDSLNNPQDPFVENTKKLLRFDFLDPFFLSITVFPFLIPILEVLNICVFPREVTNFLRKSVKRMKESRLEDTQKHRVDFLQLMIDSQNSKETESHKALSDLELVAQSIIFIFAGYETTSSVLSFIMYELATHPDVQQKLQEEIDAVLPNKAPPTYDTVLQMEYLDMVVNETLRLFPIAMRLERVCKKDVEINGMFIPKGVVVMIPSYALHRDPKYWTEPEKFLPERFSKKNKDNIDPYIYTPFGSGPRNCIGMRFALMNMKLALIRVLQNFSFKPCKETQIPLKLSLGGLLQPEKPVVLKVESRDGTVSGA
Voltage-gated inwardly rectifying potassium channel KCNH2 (Homo sapiens), sequence (Q12809 whole entry, looked up): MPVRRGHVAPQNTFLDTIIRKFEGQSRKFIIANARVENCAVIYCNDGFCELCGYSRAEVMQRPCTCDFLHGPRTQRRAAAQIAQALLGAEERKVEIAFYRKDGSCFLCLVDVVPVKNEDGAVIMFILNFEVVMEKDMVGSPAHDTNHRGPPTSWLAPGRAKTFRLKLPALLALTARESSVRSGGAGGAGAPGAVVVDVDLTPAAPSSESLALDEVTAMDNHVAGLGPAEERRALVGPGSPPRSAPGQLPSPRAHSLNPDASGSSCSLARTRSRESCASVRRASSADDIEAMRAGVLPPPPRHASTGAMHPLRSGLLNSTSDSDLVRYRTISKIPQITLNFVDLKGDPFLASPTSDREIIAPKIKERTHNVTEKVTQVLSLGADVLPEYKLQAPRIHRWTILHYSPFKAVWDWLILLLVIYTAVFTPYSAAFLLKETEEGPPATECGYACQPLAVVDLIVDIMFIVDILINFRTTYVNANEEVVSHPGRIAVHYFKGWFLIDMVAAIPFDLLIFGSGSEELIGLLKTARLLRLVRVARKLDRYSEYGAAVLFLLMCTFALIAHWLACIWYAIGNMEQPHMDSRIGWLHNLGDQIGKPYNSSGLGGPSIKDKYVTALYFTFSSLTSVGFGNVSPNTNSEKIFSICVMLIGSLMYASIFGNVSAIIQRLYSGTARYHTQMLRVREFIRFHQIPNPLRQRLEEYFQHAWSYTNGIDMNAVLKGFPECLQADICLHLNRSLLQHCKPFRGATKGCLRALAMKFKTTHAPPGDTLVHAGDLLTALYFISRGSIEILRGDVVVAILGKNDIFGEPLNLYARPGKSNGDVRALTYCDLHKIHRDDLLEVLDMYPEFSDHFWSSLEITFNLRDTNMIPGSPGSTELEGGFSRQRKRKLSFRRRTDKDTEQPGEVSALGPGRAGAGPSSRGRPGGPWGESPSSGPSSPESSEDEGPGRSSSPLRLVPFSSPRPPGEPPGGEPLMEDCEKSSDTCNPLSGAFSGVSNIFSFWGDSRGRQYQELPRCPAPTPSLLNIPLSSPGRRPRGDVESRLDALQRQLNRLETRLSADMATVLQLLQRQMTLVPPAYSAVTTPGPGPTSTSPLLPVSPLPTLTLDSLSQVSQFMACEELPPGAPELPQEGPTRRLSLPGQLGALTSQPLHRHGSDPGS
Cytochrome P450 1A2 (Homo sapiens), sequence (P05177 whole entry, looked up): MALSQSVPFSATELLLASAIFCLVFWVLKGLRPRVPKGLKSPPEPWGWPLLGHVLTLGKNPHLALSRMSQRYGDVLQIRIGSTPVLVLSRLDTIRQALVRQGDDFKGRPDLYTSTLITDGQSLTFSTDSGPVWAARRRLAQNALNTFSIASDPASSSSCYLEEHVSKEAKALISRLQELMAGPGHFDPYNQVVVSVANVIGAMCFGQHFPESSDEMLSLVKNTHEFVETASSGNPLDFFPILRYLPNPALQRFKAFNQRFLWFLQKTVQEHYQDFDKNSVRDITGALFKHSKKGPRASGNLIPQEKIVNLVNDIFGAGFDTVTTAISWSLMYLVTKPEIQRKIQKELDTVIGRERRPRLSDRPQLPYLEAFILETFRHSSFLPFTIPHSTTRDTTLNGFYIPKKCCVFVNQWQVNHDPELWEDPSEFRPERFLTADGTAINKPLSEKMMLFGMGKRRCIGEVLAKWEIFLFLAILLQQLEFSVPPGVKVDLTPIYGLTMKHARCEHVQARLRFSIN
Cytochrome P450 2C19 (Homo sapiens), sequence (P33261 whole entry, looked up): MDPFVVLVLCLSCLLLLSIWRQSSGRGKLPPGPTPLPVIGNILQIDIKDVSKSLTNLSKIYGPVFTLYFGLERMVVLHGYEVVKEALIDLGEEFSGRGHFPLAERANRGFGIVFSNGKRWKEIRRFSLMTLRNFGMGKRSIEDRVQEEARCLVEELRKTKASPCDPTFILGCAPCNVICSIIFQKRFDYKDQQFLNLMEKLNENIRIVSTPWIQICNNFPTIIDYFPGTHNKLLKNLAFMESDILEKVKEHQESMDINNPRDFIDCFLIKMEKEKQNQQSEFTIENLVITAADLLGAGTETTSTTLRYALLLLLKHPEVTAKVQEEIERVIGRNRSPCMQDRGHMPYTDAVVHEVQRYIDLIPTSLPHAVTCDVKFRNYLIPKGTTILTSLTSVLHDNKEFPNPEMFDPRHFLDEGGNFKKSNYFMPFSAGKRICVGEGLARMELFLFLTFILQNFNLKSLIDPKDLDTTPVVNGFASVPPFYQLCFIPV
Cytochrome P450 2D6 (Homo sapiens), sequence (P10635 whole entry, looked up): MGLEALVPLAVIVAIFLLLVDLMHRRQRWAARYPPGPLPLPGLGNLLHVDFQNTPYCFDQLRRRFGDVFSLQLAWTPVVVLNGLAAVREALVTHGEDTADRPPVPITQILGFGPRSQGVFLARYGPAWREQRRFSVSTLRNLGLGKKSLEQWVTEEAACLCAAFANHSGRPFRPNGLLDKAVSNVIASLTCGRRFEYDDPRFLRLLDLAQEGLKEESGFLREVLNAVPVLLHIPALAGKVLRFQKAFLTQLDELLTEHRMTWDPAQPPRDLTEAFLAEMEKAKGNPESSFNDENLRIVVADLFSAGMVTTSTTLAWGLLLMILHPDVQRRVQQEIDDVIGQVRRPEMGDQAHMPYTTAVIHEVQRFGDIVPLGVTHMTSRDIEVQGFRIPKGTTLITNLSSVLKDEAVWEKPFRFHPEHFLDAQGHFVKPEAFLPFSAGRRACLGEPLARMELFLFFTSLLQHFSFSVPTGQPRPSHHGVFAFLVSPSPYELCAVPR
Cytochrome P450 2C9 (Homo sapiens), sequence (P11712 whole entry, looked up): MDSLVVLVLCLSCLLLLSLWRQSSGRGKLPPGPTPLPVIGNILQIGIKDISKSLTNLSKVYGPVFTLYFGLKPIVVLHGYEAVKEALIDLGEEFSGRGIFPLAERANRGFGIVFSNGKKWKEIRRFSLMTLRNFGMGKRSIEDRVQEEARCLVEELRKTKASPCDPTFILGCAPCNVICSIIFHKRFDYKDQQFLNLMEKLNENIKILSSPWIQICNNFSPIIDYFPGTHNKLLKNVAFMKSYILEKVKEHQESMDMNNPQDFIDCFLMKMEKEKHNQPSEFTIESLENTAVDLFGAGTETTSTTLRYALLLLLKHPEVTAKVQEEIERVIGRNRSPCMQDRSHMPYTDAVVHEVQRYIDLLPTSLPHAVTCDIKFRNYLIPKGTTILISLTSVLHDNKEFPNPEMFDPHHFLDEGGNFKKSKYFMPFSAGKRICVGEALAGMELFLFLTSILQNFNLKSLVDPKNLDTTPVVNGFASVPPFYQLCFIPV
Nuclear receptor subfamily 1 group I member 2 (Rattus norvegicus), sequence (Q9R1A7 whole entry, looked up): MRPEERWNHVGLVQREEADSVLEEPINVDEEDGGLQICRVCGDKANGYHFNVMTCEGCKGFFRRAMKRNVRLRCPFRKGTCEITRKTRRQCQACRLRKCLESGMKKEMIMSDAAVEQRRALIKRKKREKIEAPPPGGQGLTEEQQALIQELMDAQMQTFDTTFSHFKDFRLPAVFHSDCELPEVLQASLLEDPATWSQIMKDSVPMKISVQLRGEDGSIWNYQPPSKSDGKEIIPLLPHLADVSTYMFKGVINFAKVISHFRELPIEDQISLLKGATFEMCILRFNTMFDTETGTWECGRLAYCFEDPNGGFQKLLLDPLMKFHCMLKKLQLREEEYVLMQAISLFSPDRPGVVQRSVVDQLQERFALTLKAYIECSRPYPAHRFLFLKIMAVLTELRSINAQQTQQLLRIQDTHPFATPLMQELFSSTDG

In the case of `Cc1ncc(C[n+]2csc(CCO)c2C)c(N)n1`, the Potency entry in assay [1], in assay [2], in assay [3], in assay [4], in assay [5] and in [6] was “inactive” each time.

Turning to `CCNC(=O)NC(=O)/C(C#N)=N/OC`, the Potency result in assay [1], in assay [2], in [3], in assay [4], in [5] and in [7] was “inactive” throughout. Further, the Potency entry in [8], in assay [9], in assay [10], in assay [11], in assay [12] and in assay [6] was “inactive” throughout. Besides, the Potency entry in [13] is “inactive”.

For `O=C(N/N=C/c1ccc([N+](=O)[O-])o1)c1cc([N+](=O)[O-])cc([N+](=O)[O-])c1O`, the Potency in [1] was 21.1 µM (active); in [5], 13.3 µM (active); in assay [18], 30.9 µM (active). In addition, the Potency entry in assay [2], in assay [4], in assay [14], in assay [17], in assay [8] and in assay [9] was “inactive” throughout. Also, the Potency entry in assay [10], in assay [11], in [12], in [19], in assay [6] and in assay [13] was “inactive” throughout. Besides, the max activation in assay [15] is 3.24%. Besides, the result in [16] was inactive.

For `O=C(O)CCCOc1ccc(Cl)cc1Cl`, the Potency entry in assay [1], in [2], in [3], in assay [4], in assay [5] and in [6] was “inactive” in each case.

Turning to `CC1(C)[C@H](C(=O)O[C@H](C#N)c2cccc(Oc3ccccc3)c2)[C@@H]1C=C(Br)Br`, the Potency result in assay [1], in assay [2], in assay [3], in assay [4], in assay [5] and in [11] was “inactive” in each case. Besides, the Potency entry in assay [19], in assay [6] and in assay [13] was “inactive” each time. Also, the Potency in [12] is 5.87 µM (active) and 7.1 µM (active); in assay [18] it was 1.86 µM (active) and 3.99 µM (active).

On to `CCCCCCCCn1sccc1=O`, for which the Potency was 50.1 µM (active) and 25.5 µM (active) in assay [1]; 25.5 µM (active) in assay [2]; 68.7 µM (active) and 50.9 µM (active) in assay [5]; 21.7 µM (active) and 4.04 µM (active) in assay [14]; 11.3 µM (active) in assay [11]; 10.1 µM (active) and 23.5 µM (active) in [12]. The Potency in assay [18] was 10.1 µM (active) and 9.37 µM (active); in assay [19] it was 28.3 µM (active) and 23.5 µM (active); in [6], 21.9 µM (active); in [13] it was 28.3 µM (active) and 37.3 µM (active). The Potency entry in [4], in assay [7], in assay [8], in assay [9] and in [10] was “inactive” throughout.

In the case of `C[CH2][Hg][S]c1ccccc1C(=O)O`, the Potency in assay [1] was 3.44 µM (active) and 6.68 µM (active); in assay [3], 1.72 µM (active) and 1.88 µM (active). The Potency result in [2], in assay [4] and in assay [6] was “inactive” throughout. For the same compound, the max activation in assay [15] was -14.1%.

With `CC(C)CCCCCCCOC(=O)c1ccccc1C(=O)OCCCCCCCC(C)C`, the Potency entry in assay [1], in [2], in [3], in assay [4], in [14] and in assay [7] was “inactive” in each case. Further, the Potency entry in [8], in assay [9], in [10], in [12], in assay [19] and in assay [6] was “inactive” in each case. Moreover, in [13], the Potency result is “inactive”.

With `CCCC1CCCCN1` (centres undefined), the Potency result in assay [1], in assay [2], in assay [4], in [5], in assay [14] and in assay [17] was “inactive” each time. Further, the Potency result in assay [7], in assay [8], in assay [9], in assay [10], in assay [12] and in assay [18] was “inactive” throughout. In addition, the Potency entry in assay [19], in [6] and in assay [13] was “inactive” throughout. The max activation in [15] is -2.95%. Moreover, the outcome in assay [16] was inactive.
